A number with no mark means an inactive call.
system: Caenorhabditis elegans L1 (N2); assay: survival and reproduction score of C. elegans L1 (0: 0-10 living worms, 1: 11-20, 2: 21-50, 3: >50, 4: overgrown) (score 0-4); higher = more worms, less nematicidal, active = 1 or less; extreme values may be limits of the assay; details: 60 µM; 6 days; temperature: 20 °C
Procedure, shortened: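 About 20 synchronized C. elegans N2 L1s were added per 96-well well with E. coli HB101 in liquid NGM, and compound was pinned to 60 µM final (0.6% v/v DMSO). Sealed plates were shaken at 200 rpm for 6 days at 20 °C. Survival and reproduction were scored under a dissection microscope as an ordinal score of living worms per well. The scale ran 0 (0–10 worms) to 4 (overgrown, starved), and two biological replicates were averaged.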

`COc1ccc(-c2nc(-c3ccccc3Cl)no2)cc1` was tested. Which “survival and reproduction score” value did it give?
Its value is 4.

Which “survival and reproduction score” value does the source give for `Cc1cc(Cl)ccc1OCc1nc(-c2ccccc2)no1` here?
Its value is 4.

With `CNC(=O)O/N=C(\SC)C(=O)N(C)C` [oxamyl] as the compound, how does the “survival and reproduction score” value read?
The value was 4.

How did the “survival and reproduction score” value turn out when `COc1cccc(-c2nnc(SCc3ccccc3)o2)c1` was run?
Its value is 4.

How did the “survival and reproduction score” value turn out when `Cc1ccc(-c2noc(-c3ccccc3C(=O)N3CCC(C)CC3)n2)cc1` was run?
Its value is 4.

For `CCCc1ccc(-c2ccc(-c3nc(-c4ccccn4)no3)cc2)cc1`, which “survival and reproduction score” value is on record?
The value was 4.

With `Cc1cccc(OCc2nc(-c3ccccc3)no2)c1` as the compound, how does the “survival and reproduction score” value read?
The value was 1.5.

How did the “survival and reproduction score” value turn out when `O=C(CSc1nnc(-c2ccc(Br)cc2)o1)Nc1cccc2ccccc12` was run?
Its value is 4.

Reference: the supplement of paper PMC11219838
